Results taken from PubChem BioAssay (Tox21).
Values joined by “and” are separate entries in the source; they are usually repeats but may differ in a detail not shown here. Equal entries are not always repeated. Records with an inconclusive call do not appear. Where a structure was tested more than once in an assay, its records may differ in their call. Active and inactive are the calls of the source. Unless noted, calls come from the whole dose curve; as a rule, active = well fitted curve in the direction sought with a large enough effect in the repeat runs; inconclusive = weak or mixed curves; inactive = no such curve, though single readings can be large; an effect the other way counts as inactive or inconclusive.

Columns and labels:
[1] = qHTS assay to identify small molecule agonists of the peroxisome proliferator-activated receptor delta (PPARd) signaling pathway - cell viability counter screen (AID 743211); note: nearly all actives have a fitted effect of over 55% in size; note: potency is the fitted concentration of half-maximal effect
In short: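 Following 5 h plating at 37 C and 5% CO2, PPARd UAS-bla HEK293H cells took up test compounds for 17 h. Viability was quantified by luminescence 30 min after CellTiter-Glo addition at room temperature.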

[2] = qHTS assay to identify small molecule antagonists of the peroxisome proliferator-activated receptor delta (PPARd) signaling pathway - cell viability counter screen (AID 743213); note: nearly all actives have a fitted effect of over 50% in size; note: potency is the fitted concentration of half-maximal effect
In short: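 HEK293H PPARd UAS-bla cells, 5 h pre-incubation, compound + L165041 300 nM final, 17 h 37 C; B/G FRET substrate 2 h RT; then CellTiter-Glo 30 min RT, luminescence.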

[3] = qHTS assay to identify small molecule agonists of the vitamin D receptor (VDR) signaling pathway - cell viability counter screen (AID 743224); note: nearly all actives have a fitted effect of over 50% in size; note: potency is the fitted concentration of half-maximal effect
In short: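 Viability is measured in the same wells as the VDR-bla reporter assay: after 16 h compound treatment and 2 h substrate loading, CellTiter-Glo is added and luminescence read 30 min later.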

[4] = qHTS assay to identify small molecule antagonists of the vitamin D receptor (VDR) signaling pathway - cell viability counter screen (AID 743225); note: nearly all actives have a fitted effect of over 50% in size; note: potency is the fitted concentration of half-maximal effect
In short: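 In this counter screen, VDR-bla HEK 293T cells receive test compound plus 3 nM final calcitriol for 16 h at 37C. Room-temperature steps of 2 h with the beta-lactamase substrate, then 30 min with CellTiter-Glo, precede the luminescence read.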

[5] = qHTS assay to identify small molecule antagonists of the retinoid-related orphan receptor gamma (ROR-gamma) signaling pathway - cell viability counter screen (AID 1159520); note: nearly all actives have a fitted effect of over 50% in size; note: potency is the fitted concentration of half-maximal effect
In short: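 Tet-on ROR gamma CHO cells (1,000/well) were plated 4 hr, given compounds in DMSO for 2 hr at 37 C, then induced with 1 uM final doxycycline for 16 hr. Viability was read as ATP by CellTiter-Glo luminescence after 30 min.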

[6] = qHTS assay to identify small molecule agonists of the AP-1 signaling pathway - cell viability counter screen (AID 1159525; calls by dose curve; note: nearly all actives have a fitted effect of over 55% in size; note: potency is the fitted concentration of half-maximal effect)
In short: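 ME-180 AP-1-bla, 2500 cells/well, Opti-MEM + 0.5% dialyzed FBS; overnight 37 °C; cpd 15-pt titration, 5 h 37 °C; CellTiter-Glo 30 min RT; luminescence read; normalised to TOAB and DMSO controls.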

[7] = qHTS assay to identify small molecule agonists of the AP-1 signaling pathway (AID 1159526; calls by dose curve; note: potency is the fitted concentration of half-maximal effect)
[8] = target: Nuclear receptor ROR-gamma (Homo sapiens) (UniProt P51449); experiment: qHTS assay to identify small molecule antagonists of the retinoid-related orphan receptor gamma (ROR-gamma) signaling pathway (AID 1159521; note: nearly all actives have a fitted effect of over 50% in size; note: potency is the fitted concentration of half-maximal effect)
In short: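 Screening format: cell-based luciferase reporter in CHO cells with doxycycline-inducible RORγ. Compound pre-exposure lasts 2 h, doxycycline is 1 uM final, induction runs 16 h at 37 C, and ONE-Glo luminescence is read.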

[9] = target: Peroxisome proliferator-activated receptor delta (Homo sapiens) (UniProt Q03181); experiment: qHTS assay to identify small molecule agonists of the peroxisome proliferator-activated receptor delta (PPARd) signaling pathway (AID 743212; calls by dose curve)
Chain of Peroxisome proliferator-activated receptor delta (Homo sapiens) (Q03181 whole entry, looked up): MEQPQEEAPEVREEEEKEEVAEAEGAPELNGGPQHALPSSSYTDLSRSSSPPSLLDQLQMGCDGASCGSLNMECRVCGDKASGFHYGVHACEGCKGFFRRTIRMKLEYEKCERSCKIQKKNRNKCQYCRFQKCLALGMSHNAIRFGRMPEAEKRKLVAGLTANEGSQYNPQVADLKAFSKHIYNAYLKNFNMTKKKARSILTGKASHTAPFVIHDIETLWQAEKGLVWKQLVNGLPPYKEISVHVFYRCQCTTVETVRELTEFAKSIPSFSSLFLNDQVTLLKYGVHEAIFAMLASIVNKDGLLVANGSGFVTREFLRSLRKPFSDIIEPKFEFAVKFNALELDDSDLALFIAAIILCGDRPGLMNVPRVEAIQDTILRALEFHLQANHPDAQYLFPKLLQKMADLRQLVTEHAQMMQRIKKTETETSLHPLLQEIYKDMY
In short: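 GeneBLAzer PPARd UAS-bla HEK293H cells (beta-lactamase reporter under UAS control), plated and rested 5 h at 37 C, then exposed to compounds in DMSO at 37 C; LiveBLAzer B/G FRET substrate added, 2 h room temperature, fluorescence read.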

[10] = target: Peroxisome proliferator-activated receptor delta (Homo sapiens) (UniProt Q03181); experiment: qHTS assay to identify small molecule antagonists of the peroxisome proliferator-activated receptor delta (PPARd) signaling pathway (AID 743215; active = well fitted inhibition curve with a large enough effect in the signal ratio in the repeat runs, not every such curve was filed as active; the % refers to the signal ratio;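 note: cells stimulated with agonist L165041 at 300 nM final during compound exposure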; note: potency is the fitted concentration of half-maximal effect)
In short: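 Inhibition of L165041-driven (300 nM final) PPARd signaling is scored in HEK293H UAS-bla cells. Exposure lasts 17 h at 37 C; beta-lactamase activity is then read by FRET substrate fluorescence after 2 h at room temperature.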

[11] = target: Bile acid receptor (Homo sapiens) (UniProt Q96RI1); experiment: qHTS assay to identify small molecule antagonists of the farnesoid-X-receptor (FXR) signaling pathway (AID 743217; active = well fitted inhibition curve with a large enough effect in the signal ratio in the repeat runs, not every such curve was filed as active; the % refers to the signal ratio)
Chain of Bile acid receptor (Homo sapiens) (Q96RI1 whole entry, looked up): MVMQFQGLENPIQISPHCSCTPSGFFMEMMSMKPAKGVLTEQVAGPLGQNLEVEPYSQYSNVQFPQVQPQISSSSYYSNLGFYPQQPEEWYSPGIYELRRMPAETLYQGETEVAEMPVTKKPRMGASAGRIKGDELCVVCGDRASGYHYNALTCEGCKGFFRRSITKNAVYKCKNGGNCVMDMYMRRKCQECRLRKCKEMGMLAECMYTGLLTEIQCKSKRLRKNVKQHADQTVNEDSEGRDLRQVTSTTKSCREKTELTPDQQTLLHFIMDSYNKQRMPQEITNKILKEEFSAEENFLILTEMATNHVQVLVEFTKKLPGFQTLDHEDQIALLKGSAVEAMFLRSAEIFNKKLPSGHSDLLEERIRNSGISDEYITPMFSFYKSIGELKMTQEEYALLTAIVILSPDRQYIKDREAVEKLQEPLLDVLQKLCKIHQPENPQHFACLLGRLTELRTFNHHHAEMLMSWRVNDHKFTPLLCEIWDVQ
In short: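 Antagonist mode against 50 uM (final) chenodeoxycholic acid stimulation in FXR-bla HEK 293T cells, 16 h at 37 °C. Inhibition detected as reduced beta-lactamase activity via LiveBLAzer B/G FRET fluorescence after 2 h at room temperature.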

[12] = qHTS assay to identify small molecule agonists of the farnesoid-X-receptor (FXR) signaling pathway - cell viability counter screen (AID 743218); note: nearly all actives have a fitted effect of over 45% in size; note: potency is the fitted concentration of half-maximal effect
In short: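 Cytotoxicity counter-screen run in parallel, same wells: FXR-UAS-bla HEK 293T cells dosed 16 h at 37 C, viability read by CellTiter-Glo luminescence after 30 min at room temperature.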

[13] = target: Bile acid receptor (Homo sapiens) (UniProt Q96RI1); experiment: qHTS assay to identify small molecule agonists of the farnesoid-X-receptor (FXR) signaling pathway (AID 743220; active = well fitted activation curve with a large enough effect in the signal ratio in the repeat runs, not every such curve was filed as active; the % refers to the signal ratio)
In short: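 Beta-lactamase reporter under UAS control in GeneBLAzer FXR HEK 293T cells (5000/well) measured with LiveBLAzer FRET substrate after 2 h at room temperature. Compound exposure lasted 16 h at 37C.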

[14] = qHTS assay to identify small molecule antagonists of the farnesoid-X-receptor (FXR) signaling pathway - cell viability counter screen (AID 743221; active = well fitted cell-killing curve with a large enough effect in the repeat runs, not every such curve was filed as active; note: nearly all actives have a fitted effect of over 50% in size; note: potency is the fitted concentration of half-maximal effect)
In short: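 Compound effects on cell number were measured as CellTiter-Glo luminescence in HEK 293T cells expressing FXR-UAS-bla, after 16 h at 37 C with 50 uM CDCA (final).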

[15] = target: Vitamin D3 receptor (Homo sapiens) (UniProt P11473); experiment: qHTS assay to identify small molecule antagonists of the vitamin D receptor (VDR) signaling pathway (AID 743223; active = well fitted inhibition curve with a large enough effect in the signal ratio in the repeat runs, not every such curve was filed as active; the % refers to the signal ratio; note: potency is the fitted concentration of half-maximal effect)
Chain of Vitamin D3 receptor (Homo sapiens) (P11473 whole entry, looked up): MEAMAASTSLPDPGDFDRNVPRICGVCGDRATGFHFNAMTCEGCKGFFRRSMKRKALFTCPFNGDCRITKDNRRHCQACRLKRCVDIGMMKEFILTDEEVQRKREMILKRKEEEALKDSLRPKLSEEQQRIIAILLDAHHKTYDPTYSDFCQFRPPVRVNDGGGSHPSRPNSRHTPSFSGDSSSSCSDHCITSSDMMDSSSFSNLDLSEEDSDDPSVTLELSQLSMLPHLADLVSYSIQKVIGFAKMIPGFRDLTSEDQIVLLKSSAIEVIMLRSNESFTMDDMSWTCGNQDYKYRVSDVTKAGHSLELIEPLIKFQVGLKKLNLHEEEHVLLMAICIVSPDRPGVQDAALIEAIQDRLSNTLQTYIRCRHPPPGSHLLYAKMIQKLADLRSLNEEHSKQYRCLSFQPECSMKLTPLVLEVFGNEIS
In short: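 Beta-lactamase activity in VDR-bla cells is measured by FRET substrate fluorescence (2 h, room temperature) after cells spend 16 h at 37C with test compound and 3 nM final 1alpha,25-dihydroxyvitamin D3.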

[16] = target: Retinoic acid receptor RXR-alpha (Homo sapiens) (UniProt P19793); experiment: qHTS assay to identify small molecule agonists of the RXR signaling pathway (AID 1159527; calls by dose curve; note: nearly all actives have a fitted effect of over 35% in size)
Chain of Retinoic acid receptor RXR-alpha (Homo sapiens) (P19793 whole entry, looked up): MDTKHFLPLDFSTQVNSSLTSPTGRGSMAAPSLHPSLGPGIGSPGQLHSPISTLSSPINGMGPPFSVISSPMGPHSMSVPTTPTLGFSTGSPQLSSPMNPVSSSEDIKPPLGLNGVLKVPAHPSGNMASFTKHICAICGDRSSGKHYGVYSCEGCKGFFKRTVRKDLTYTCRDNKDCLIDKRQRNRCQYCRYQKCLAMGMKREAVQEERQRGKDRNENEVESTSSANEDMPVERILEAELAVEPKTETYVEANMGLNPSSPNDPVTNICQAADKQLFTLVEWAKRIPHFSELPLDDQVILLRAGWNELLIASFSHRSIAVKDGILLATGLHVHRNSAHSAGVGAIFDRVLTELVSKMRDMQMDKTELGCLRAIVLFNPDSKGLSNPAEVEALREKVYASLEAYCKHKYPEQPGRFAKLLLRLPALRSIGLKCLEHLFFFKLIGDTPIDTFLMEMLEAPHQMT
In short: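 Fluorescence ratio readout (460 vs 530 nm) from GeneBLAzer RXR-alpha HEK 293T cells after 16 hr compound treatment; cells seeded 5 hr beforehand in low-serum, charcoal-stripped medium.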

[17] = target: Vitamin D3 receptor (Homo sapiens) (UniProt P11473); experiment: qHTS assay to identify small molecule agonists of the vitamin D receptor (VDR) signaling pathway (AID 743222; calls by dose curve)
In short: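 Quantitative HTS agonist-mode screen: compounds in DMSO were pin-transferred onto VDR-bla cells and incubated 16 h at 37C, 5% CO2. Reporter activity was detected with LiveBLAzer B/G FRET substrate after 2 h at room temperature.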

Measured: Potency

C[C@@H]1O[C@@H](O[C@H]2C[C@@H](O)[C@]3(CO)[C@H]4[C@H](O)C[C@]5(C)[C@@H](C6=CC(=O)OC6)CC[C@]5(O)[C@@H]4CC[C@]3(O)C2)[C@H](O)[C@H](O)[C@H]1O
active: [1] 46.5 nM and 188 nM | [2] 16.5 nM and 133 nM | [3] 16.5 nM and 75 nM | [4] 16.5 nM and 107 nM
inactive: [5] | [6] | [7]

SCc1ccco1
inactive: [8]

CN(C)c1ccc(N=Nc2ccccc2)cc1
inactive: [1] | [9] | [2] | [10] | [11] | [12] | [13] | [14] | [15] | [3] | [4] | [8] | [6] | [7]

Clc1ccc(-c2ccccc2)cc1
inactive: [6] | [7] | [16]

CCOP(=S)(OCC)SCS(=O)(=O)CC
inactive: [5] | [6] | [7] | [16]

C[C@@H]1O[C@@H](O[C@@H]2C=C3CC[C@@H]4[C@H](CC[C@]5(C)[C@@H](c6ccc(=O)oc6)CC[C@]45O)[C@@]3(C)CC2)[C@H](O)[C@H](O)[C@H]1O
inactive: [7]
active: [1] 18.8 nM | [2] 0.0119 µM | [14] 10.6 nM | [3] 0.0133 µM | [4] 0.0134 µM | [5] 21.1 µM

CN(C)S(=O)(=O)N(SC(F)(Cl)Cl)c1ccccc1
active: [2] 27.5 µM | [12] 38.9 µM | [14] 43600 nM | [3] 15.5 µM | [4] 27.5 µM | [6] 34.7 µM

C[As+](C)(C)CC(=O)[O-]
active: [7] 43.6 µM
inactive: [5] | [16]

N#C/C=C/c1ccccc1
inactive: [8] | [6] | [7] | [16]

CCC(C)(C)C(=O)OC1=C(c2ccc(Cl)cc2Cl)C(=O)OC12CCCCC2
inactive: [1] | [9] | [2] | [10] | [12] | [13] | [14] | [17] | [3] | [4] | [8] | [16]

O=CC(Br)(Br)Br
active: [12] 13.8 µM | [3] 17.3 µM | [4] 48.8 µM | [5] 7.67 µM | [7] 7.74 µM

N#Cc1c(-c2ccc(Cl)cc2)[nH]c(C(F)(F)F)c1Br
active: [8] 137 nM
inactive: [6]

CC(C)(COCC1CO1)COCC1CO1 (stereo not drawn)
inactive: [5] | [6] | [7] | [16]

COS(=O)(=O)c1ccc(C)cc1
inactive: [8] | [7] | [16]

ClCCN1CCOCC1
inactive: [8] | [6] | [7] | [16]

C[C@H]1O[C@@H](O[C@H]2[C@@H](O)C[C@H](O[C@H]3[C@@H](O)C[C@H](O[C@H]4CC[C@@]5(C)[C@H](CC[C@@H]6[C@@H]5CC[C@]5(C)[C@@H](C7=CC(=O)OC7)CC[C@]65O)C4)O[C@@H]3C)O[C@@H]2C)C[C@H](O)[C@@H]1O
active: [1] 119 nM | [12] 0.0311 µM | [14] 13.9 nM | [3] 15.6 nM and 106 nM
inactive: [13]

CN(CCCC(=O)c1cccnc1)N=O
inactive: [8] | [7] | [16]

CC(C)C(=O)Cl
inactive: [5] | [7] | [16]

COc1ccc(OC)c(C=O)c1
inactive: [5] | [6] | [16]

NC(=O)c1ccc(N)nc1
inactive: [7]
active: [8] 611 nM

CC[C@H](C)[C@H]1O[C@]2(C=C[C@@H]1C)C[C@@H]1C[C@@H](C/C=C(\C)[C@@H](O[C@H]3C[C@H](OC)[C@@H](O[C@H]4C[C@H](OC)[C@@H](O)[C@H](C)O4)[C@H](C)O3)[C@@H](C)/C=C/C=C3\CO[C@@H]4[C@H](O)C(C)=C[C@@H](C(=O)O1)[C@]34O)O2
active: [1] 11500 nM | [2] 9.15 µM | [12] 12.9 µM | [14] 12900 nM | [3] 7.27 µM | [5] 25.6 µM | [6] 23 µM

CCOP(=S)(OCC)OC(Cl)C(Cl)(Cl)Cl (stereo not drawn)
inactive: [9] | [10] | [12] | [14] | [17] | [3] | [4] | [8] | [6] | [16]

Cc1cccc(OP(=O)(Oc2cccc(C)c2)Oc2cccc(C)c2)c1
inactive: [5] | [6] | [7] | [16]

O=C/C(Cl)=C(/Cl)C(=O)O
active: [8] 13.7 µM and 21.7 µM
inactive: [1] | [9] | [14] | [17] | [3] | [4] | [7]

CC(C)CC(C)(c1ccc(O)cc1)c1ccc(O)cc1
inactive: [13]
active: [15] 54.9 µM | [3] 49 µM | [8] 43.4 µM and 48.6 µM | [6] 43.8 µM
55.1 µM (active) and inactive: [14]

CCCCCCCCCCCCCCCCCCn1cc[n+](C)c1
active: [2] 7.72 µM | [10] 19.4 µM | [12] 48.7 µM | [3] 9.72 µM | [4] 19.4 µM | [8] 3050 nM
inactive: [6] | [7]
